Over roughly 16,000 sequences, “rpm ratio (pull-down/input)” has its median near 0.5; the highest 2% begin near 5.5. Shown is part of a subset that was picked to be rich in the highest values.

The experiment has as its target T1, MBP-FoxP3dN (Mus musculus, UniProt Q99JB6 188-423).
T1 sequence: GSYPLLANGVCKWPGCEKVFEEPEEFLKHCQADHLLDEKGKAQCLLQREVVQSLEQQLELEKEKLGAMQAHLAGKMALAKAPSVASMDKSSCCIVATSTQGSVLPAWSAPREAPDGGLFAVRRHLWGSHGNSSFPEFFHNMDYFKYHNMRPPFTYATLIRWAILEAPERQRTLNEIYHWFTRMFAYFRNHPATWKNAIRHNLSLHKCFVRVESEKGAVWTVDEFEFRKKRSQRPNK
The experiment can be described thus: PD-seq (MBP pull-down with sequencing); 20 mM Tris-HCl pH 7.5, 100 mM NaCl, 1.5 mM MgCl2, 0.4 uM protein, 0.1 uM dsDNA library, 30 min, room temperature, amylose pull-down; high values mean tight binding. The settings on record: protein: recombinant; tags: His6-MBP; chain copies: 2; dsDNA, one strand shown. An outline of the steps: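 The N-terminus-lacking fragment of mouse FoxP3 or FoxP1 carried a His6-MBP tag and was expressed in E. coli. At 0.4 µM it was incubated with 0.1 µM Klenow-filled degenerate double-stranded DNA library for 30 min at room temperature in Tris pH 7.5 buffer with NaCl and MgCl2, and complexes were caught on amylose resin, washed three times, released with proteinase K, PCR-barcoded and Illumina-sequenced. Binding is reads-per-million enrichment of pull-down over input with replicates pooled.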
Regarding “GATGATTGTTCTCCCAGCTGATGAATTGCCCAACTCGAGTAAACAAATTTTCCTAATCTTTCTGTTCAAGCGCCATCTAC”, the binding signal was 0.42 RPM ratio (pull-down/input). In the case of “GATGATTGTTCTCCCAGCTGATGAATTGCTCACATCGAGTAAACAAATTTTCCTAATCTTTCTGTTCAAGCGCCATCTAC”, the binding signal is 0.686 RPM ratio (pull-down/input). For the sequence “GATGATTGTTCTCCCAGCTGATGAATTTCATAGTTCGAGTAAACAAATTTTCCTAATCTTTCTGTTCAAGCGCCATCTAC”, the binding signal is 0.583 RPM ratio (pull-down/input). Regarding “GATGATTGTTCTCCCAGCTGATGAATTTGCTTGGTCGAGTAAACAAATTTTCCTAATCTTTCTGTTCAAGCGCCATCTAC”, the binding signal was 5.74 RPM ratio (pull-down/input). Under “GATGATTGTTCTCCCAGCTGATGAATTAGTCGGATCGAGTAAACAAATTTTCCTAATCTTTCTGTTCAAGCGCCATCTAC” stands 0.297 RPM ratio (pull-down/input); under “GATGATTGTTCTCCCAGCTGATGAATTTCTGCATTCGAGTAAACAAATTTTCCTAATCTTTCTGTTCAAGCGCCATCTAC”, 6.35 RPM ratio (pull-down/input). “GATGATTGTTCTCCCAGCTGATGAATTTGCTGACTCGAGTAAACAAATTTTCCTAATCTTTCTGTTCAAGCGCCATCTAC”: the binding signal was 5.1 RPM ratio (pull-down/input). The same measure for “GATGATTGTTCTCCCAGCTGATGAATTGTGTATGTCGAGTAAACAAATTTTCCTAATCTTTCTGTTCAAGCGCCATCTAC”: 5.84 RPM ratio (pull-down/input); for “GATGATTGTTCTCCCAGCTGATGAATTGCATTGTTCGAGTAAACAAATTTTCCTAATCTTTCTGTTCAAGCGCCATCTAC”: 4.05 RPM ratio (pull-down/input); for “GATGATTGTTCTCCCAGCTGATGAATTCCGTCAATCGAGTAAACAAATTTTCCTAATCTTTCTGTTCAAGCGCCATCTAC”: 0.393 RPM ratio (pull-down/input). Under “GATGATTGTTCTCCCAGCTGATGAATTACCCATGTCGAGTAAACAAATTTTCCTAATCTTTCTGTTCAAGCGCCATCTAC” stands 0.294 RPM ratio (pull-down/input); under “GATGATTGTTCTCCCAGCTGATGAATTAGTCCGCTCGAGTAAACAAATTTTCCTAATCTTTCTGTTCAAGCGCCATCTAC”, 0.349 RPM ratio (pull-down/input); under “GATGATTGTTCTCCCAGCTGATGAATTTATCCGTTCGAGTAAACAAATTTTCCTAATCTTTCTGTTCAAGCGCCATCTAC”, 0.58 RPM ratio (pull-down/input). As for “GATGATTGTTCTCCCAGCTGATGAATTATCGTATTCGAGTAAACAAATTTTCCTAATCTTTCTGTTCAAGCGCCATCTAC”, the binding signal was 1.35 RPM ratio (pull-down/input). Take “GATGATTGTTCTCCCAGCTGATGAATTGTAAACGTCGAGTAAACAAATTTTCCTAATCTTTCTGTTCAAGCGCCATCTAC”: the binding signal was 0.874 RPM ratio (pull-down/input).

For the sequence “GATGATTGTTCTCCCAGCTGATGAATTTTTTTGATCGAGTAAACAAATTTTCCTAATCTTTCTGTTCAAGCGCCATCTAC”, the binding signal is 0.23 RPM ratio (pull-down/input). With “GATGATTGTTCTCCCAGCTGATGAATTCCCTGCCTCGAGTAAACAAATTTTCCTAATCTTTCTGTTCAAGCGCCATCTAC”, the binding signal is 0.312 RPM ratio (pull-down/input). “GATGATTGTTCTCCCAGCTGATGAATTGCGGGGGTCGAGTAAACAAATTTTCCTAATCTTTCTGTTCAAGCGCCATCTAC”: the binding signal is 0.984 RPM ratio (pull-down/input). The same measure for “GATGATTGTTCTCCCAGCTGATGAATTTCGCAATTCGAGTAAACAAATTTTCCTAATCTTTCTGTTCAAGCGCCATCTAC”: 4.55 RPM ratio (pull-down/input); for “GATGATTGTTCTCCCAGCTGATGAATTTGCAAATTCGAGTAAACAAATTTTCCTAATCTTTCTGTTCAAGCGCCATCTAC”: 0.496 RPM ratio (pull-down/input); for “GATGATTGTTCTCCCAGCTGATGAATTGTACTTTTCGAGTAAACAAATTTTCCTAATCTTTCTGTTCAAGCGCCATCTAC”: 0.551 RPM ratio (pull-down/input). On to “GATGATTGTTCTCCCAGCTGATGAATTATAGCCGTCGAGTAAACAAATTTTCCTAATCTTTCTGTTCAAGCGCCATCTAC”, for which the binding signal was 0.504 RPM ratio (pull-down/input). Take “GATGATTGTTCTCCCAGCTGATGAATTAATTTGCTCGAGTAAACAAATTTTCCTAATCTTTCTGTTCAAGCGCCATCTAC”: the binding signal was 3.03 RPM ratio (pull-down/input).

For “GATGATTGTTCTCCCAGCTGATGAATTGTGTTTGTCGAGTAAACAAATTTTCCTAATCTTTCTGTTCAAGCGCCATCTAC”, the binding signal was 8.45 RPM ratio (pull-down/input).

For “GATGATTGTTCTCCCAGCTGATGAATTGTACTACTCGAGTAAACAAATTTTCCTAATCTTTCTGTTCAAGCGCCATCTAC”, the binding signal was 0.546 RPM ratio (pull-down/input).

For the sequence “GATGATTGTTCTCCCAGCTGATGAATTGTTGTTGTCGAGTAAACAAATTTTCCTAATCTTTCTGTTCAAGCGCCATCTAC”, the binding signal was 7.65 RPM ratio (pull-down/input). As for “GATGATTGTTCTCCCAGCTGATGAATTTTTGTACTCGAGTAAACAAATTTTCCTAATCTTTCTGTTCAAGCGCCATCTAC”, the binding signal was 0.489 RPM ratio (pull-down/input).

As to “GATGATTGTTCTCCCAGCTGATGAATTACCGCATTCGAGTAAACAAATTTTCCTAATCTTTCTGTTCAAGCGCCATCTAC”, the binding signal was 5.89 RPM ratio (pull-down/input). As to “GATGATTGTTCTCCCAGCTGATGAATTTGATTTCTCGAGTAAACAAATTTTCCTAATCTTTCTGTTCAAGCGCCATCTAC”, the binding signal is 4.02 RPM ratio (pull-down/input). In the case of “GATGATTGTTCTCCCAGCTGATGAATTTTGTTCTTCGAGTAAACAAATTTTCCTAATCTTTCTGTTCAAGCGCCATCTAC”, the binding signal was 1.21 RPM ratio (pull-down/input). Under “GATGATTGTTCTCCCAGCTGATGAATTGTGTTAGTCGAGTAAACAAATTTTCCTAATCTTTCTGTTCAAGCGCCATCTAC” stands 5.98 RPM ratio (pull-down/input).

(Values after publication PMC12820563, “FoxP3 forms a head-to-head dimer in vivo and stabilizes its multimerization on adjacent microsatellites”.)
